What all share (assay type): functional
The test system of assay [1] is Plasmodium falciparum. Nature of the assay: GSK_TCMDC: Inhibition of Plasmodium falciparum 3D7 in whole red blood cells, using parasite LDH activity as an index of growth. Test compounds present at 2uM.
Assay [2] deals with Plasmodium falciparum. As to the kind of experiment: GSK_TCMDC: Inhibition of Plasmodium falciparum Dd2 in whole red blood cells, using parasite LDH activity as an index of growth. Test compounds present at 2uM.
Assay [3] relates to HepG2. As to the kind of experiment: GSK_TCMDC: Percent inhibition of human HepG2 cell line. Test compounds present at 10uM.

For the molecule `Cc1ccc(NC(=N)Nc2ncccc2OCc2c(F)cccc2Cl)cc1`, the Inhibition in assay [1] worked out at 86%; in assay [2], 54%; in assay [3] it was 78%.
As for `CCC(CC)OC(=O)C(C)c1cccc(C(=O)c2ccccc2)c1` (stereo not given), the Inhibition in assay [1] came out at 93%; in assay [2], 0%; in assay [3], 0%.
Turning to `CCCC(=O)Nc1ccc(OCCCCN(Cc2ccccc2C(F)(F)F)c2ccc(C(F)(F)F)c(C#N)c2)cc1`, the Inhibition was 94% in assay [1], 94% in assay [2] and 6% in assay [3].
For the molecule `Cc1cc(N)ncc1-c1ccc(NC(=O)Nc2cc(C(F)(F)F)ccc2F)cc1.O=C(O)C(F)(F)F`, the Inhibition in assay [1] worked out at 100%; in assay [2] it was 23%; in assay [3], 15%.
With `CN1CCN(c2ccc3[nH]c(-c4ccc(Cc5cc(Cl)ccc5OCc5ccccc5)o4)nc3c2)CC1.Cl`, the Inhibition in assay [1] was found to be 100%; in assay [2] it was 79%; in assay [3], 27%.
The corresponding values for `O=C(NCCCN1CCC(NC(=O)c2ccc(-c3cccnc3)cc2)CC1)c1ccc(Cl)c(Cl)c1.O=C(O)C(F)(F)F` are 94%, 23% and 17%.
Consider `COc1ccc(-c2nc3c(NCc4ccccc4)nccc3[nH]2)c(OC)c1`, for which the Inhibition in assay [1] was found to be 99%; in assay [2], 21%; in assay [3] it was 16%.
Turning to `CCc1c(C(=O)NC2CCC(N3CCC(c4ccccc4C)CC3)CC2)[nH]c2ccc(OC)cc12` (stereo not given), the Inhibition in assay [1] came out at 100%; in assay [2], 100%; in assay [3] it was 78%.
For the molecule `Cc1sc2nc(CN3CCCC3)nc(-n3c(NCCO)nc4ccccc43)c2c1C`, the Inhibition in assay [1] was determined as 96%; in assay [2], 11%; in assay [3] it was 19%.
The corresponding values for `COc1cc(Cc2cnc(N)nc2N)cc(OC)c1OC` [TRIMETHOPRIM] are 88%, 2% and 0%.
Taken in the same sequence, the figures for `CC(C)Sc1nc2c(c(=O)n1CCc1ccccc1)C1(CCCCC1)Cc1ccccc1-2` were 92%, 5% and 8%.
`N#Cc1ccc(N2CCN(Cc3ccc(-c4ccc(-c5nc6ccccc6[nH]5)s4)cc3)CC2)nc1.O=C(O)C(F)(F)F`: the figures for the Inhibition in assay [1], in assay [2] and in assay [3] were 99%, 63% and 17%, respectively.
For `N#Cc1cccc(NC(=O)Nc2ccc(-c3cccc(-c4nc5cc(F)ccc5[nH]4)c3)cc2)c1`, the Inhibition in assay [1] was 100%; in assay [2], 100%; in assay [3] it was 64%.
Consider `Cc1ccc(Oc2cnn(C)c(=O)c2Nc2cccc(C(=O)NCCc3ccccn3)c2)c(C)c1`, for which the Inhibition in assay [1] is given as 94%; in assay [2], 94%; in assay [3], 0%.
Consider `Cc1nc(NCc2ccccc2)cc(NCC(O)c2ccc(O)cc2)n1` (stereo not given), for which the Inhibition in assay [1] was 85%; in assay [2] it was 10%; in assay [3], 5%.
The corresponding values for `Cc1nc2c(c([O-])c1Cl)-c1ccc(Oc3cccc(C(F)(F)F)c3)cc1C2=O.[Na+]` are 94%, 95% and 25%.
The corresponding values for `Cc1ccc(C(=O)Cn2nc(-c3ccc(C)c(S(=O)(=O)N4CCCC4)c3)ccc2=O)cc1` are 94%, 70% and 0%.
The corresponding values for `COc1ccccc1CCNc1nc(C)cc(N[C@@H](CC(C)C)C(=O)NCc2cccc(F)c2)n1.O=C(O)C(F)(F)F` are 94%, 79% and 20%.
Turning to `CCCCCCCCNc1c2ccc(Cl)cc2nc2ccc(OC)cc12.Cl`, the Inhibition in assay [1] worked out at 89%; in assay [2] it was 96%; in assay [3], 11%.
Taken in the same sequence, the figures for `COc1ccc2c(c1)CC(NCc1ccc(-c3ccc4nc[nH]c4c3)cc1)C2.O=C(O)C(F)(F)F` (stereo not given) were 100%, 71% and 30%.
The corresponding values for `COc1ccc(Cc2c(C)nc3nc(N)nc(N)c3c2C)cc1OC.Cl` are 93%, 0% and 66%.
Take `COc1ccc(CN(C)Cc2cc(C(C)C)c(C)cc2O)cc1F`: the Inhibition in assay [1] amounted to 98%; in assay [2], 98%; in assay [3] it was 1%.
With `CCOC(=O)c1c(NC(NC(=O)c2ccc(C(C)(C)C)cc2)C(Cl)(Cl)Cl)sc2c1CCCC2` (stereo not given), the values for the Inhibition in assay [1], in assay [2] and in assay [3] were 98%, 94% and 1%, respectively.
For `O=C(O)C(F)(F)F.c1cc(-c2ccc(CN3CCCCC3)cc2)cc(-c2nc3ccccc3[nH]2)c1`, the values for the Inhibition in assay [1], in assay [2] and in assay [3] were 100%, 79% and 39%, respectively.
The corresponding values for `CCC(CO)NCC(O)Cn1c2ccc(Br)cc2c2cc(Br)ccc21` (stereo not given) are 100%, 87% and 18%.
The corresponding values for `COc1cc(N)cc2sc(N)nc12` are 99%, 99% and 0%.
Taken in the same sequence, the figures for `CSC1=NC(=Nc2ccccc2C)C2(CCC(C(C)(C)C)CC2)N1c1ccccc1Cl.I` (stereo not given) were 96%, 89% and 3%.
As to `COc1ccc(NC(=O)NC2CCN(c3ccnc4cc(Cl)ccc34)C2)cc1.O=C(O)C(F)(F)F` (stereo not given), the Inhibition stood at 100% in assay [1], 69% in assay [2] and 10% in assay [3].
On to `Cc1cc(N2CCCCC2)nc2ccc(NC(=O)c3cc(=O)c4ccccc4o3)cc12`, for which the Inhibition in assay [1] was determined as 98%; in assay [2], 19%; in assay [3], 15%.
The corresponding values for `COc1ccc(C2CCN(CCCCNC(=O)c3ccc(NC(=O)c4ccc(Cl)cc4)cc3)CC2)c(C)c1.Cl` are 98%, 35% and 22%.

What is called Inhibition is the drop in the measured response relative to a control, in per cent. Read a low Inhibition as a response near the control.

These data come from ChEMBL document CHEMBL1157539, “Thousands of chemical starting points for antimalarial lead identification” (Nature, 2010).
